In PubChem BioAssay AID651815 (National Center for Advancing Translational Sciences (NCATS), 2012):
Hit rate of the full screen: of about 2,100 compounds, about 1,100 (52%) were called active. About 29% were inconclusive and are not listed. The set was probably picked from earlier hits. This is one part of the list. Unmarked numbers belong to inactive results. Calls come from the whole dose curve; as a rule, active = well fitted inhibition curve with a large enough effect; inconclusive = small, poorly fitted or top-dose-only effect; inactive = no such curve, though single readings can be large or run the other way.

Biological target: DNA dC->dU-editing enzyme APOBEC-3F (Homo sapiens) (UniProt Q8IUX4)
Sequence (Q8IUX4 whole entry, looked up): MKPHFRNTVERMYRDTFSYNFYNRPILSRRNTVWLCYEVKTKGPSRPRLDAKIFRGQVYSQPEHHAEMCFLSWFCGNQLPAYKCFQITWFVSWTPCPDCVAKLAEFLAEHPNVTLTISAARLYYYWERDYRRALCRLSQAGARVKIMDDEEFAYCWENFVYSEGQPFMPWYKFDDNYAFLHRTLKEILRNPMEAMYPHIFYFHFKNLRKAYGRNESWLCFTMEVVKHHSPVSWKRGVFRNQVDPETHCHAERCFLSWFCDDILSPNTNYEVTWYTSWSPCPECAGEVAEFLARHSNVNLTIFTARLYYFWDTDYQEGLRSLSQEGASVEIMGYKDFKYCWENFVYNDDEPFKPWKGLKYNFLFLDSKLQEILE
Test: qHTS for inhibitors of Vif-A3F interactions: Cherry picks counterscreen; note: nearly all actives have a fitted effect of over 65% in size
Settings: HeLa A3F-eYFP/Vif cells, eYFP fluorescence, 24 h; series mostly up to 46.1 µM; activity, negative = inhibitor: at the top concentration
Summary of the method: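 Rescue of Vif-driven A3F-eYFP degradation read as cellular eYFP fluorescence after 24 h compound exposure (several concentrations) in stable HeLa cells; MG132 (2 mM stock) as positive control.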
% is set by controls: 0 for no effect and ±100 for the full control effect; potency is the fitted concentration of half-maximal effect.

Compound | Potency | activity, negative = inhibitor
COc1ccccc1N1CCN(C(=O)c2ccc3ncsc3c2)CC1 |  | -27% [at 36.9 µM]
COC(=O)Nc1ccc(S(=O)(=O)N2CCCc3ccccc32)cc1 | 5.59 µM (active) | 
O=C1S/C(=C\c2ccc(N3CCOCC3)o2)C(=O)N1c1ccccc1 | 3.53 µM (active) | 
O=C1OCC2=C1C(c1ccc3c(c1)OCO3)c1cc3c(cc1O2)OCO3 (configuration not stated) | 1.25 µM (active) | 
CN(C)c1ccc(/C=C2\SC(N3CCCCC3)=NC2=O)cc1 | 23.1 µM (active) | 
COc1cc(-c2cc(NC=O)c3ncc(-c4ccc(C(C)=O)cc4)n3c2)cc(OC)c1OC | 17.7 µM (active) | 
COc1cc(OC)cc(C(=O)N/N=C/c2ccc(OC)c(COc3ccc4ccccc4c3)c2)c1 | 12.5 µM (active) | 
COc1cc(OC)c(C2Nc3cccc4cccc(c34)N2)c(OC)c1 |  | -0.514%
CCOC(=O)c1[nH]c(C)c(C(=O)Nc2ccccc2F)c1C | 3.14 µM (active) | 
S=C(NCc1ccco1)Nc1ccc(Cl)cn1 |  | 6.55%
COc1ccc(-c2nnc(SCC(=O)NCc3ccccc3)nc2-c2ccc(OC)c(OC)c2)cc1OC | 5.17 µM (active) | 
CC(=O)N1CCc2nc3sc(C(=O)c4ccc(F)cc4)c(N)c3c(C(F)(F)F)c2C1 | 18.4 µM (active) | 
COc1ccc(NC(=O)c2sc3nc4c(cc3c2N)CN(Cc2ccccc2)CC4)c(OC)c1 | 18.4 µM (active) | 
Cc1ccc2c(CC(=O)NCc3ccco3)coc2c1C | 9.94 µM (active) | 
Cc1cccc(CSc2cccc3cccnc23)c1 |  | -23.1% [at 36.9 µM]
Cc1cc(C)c[n+](-c2nc3ccccc3nc2[N-]S(=O)(=O)c2ccc(Br)s2)c1 | 9.2 µM (active) | 
COc1ccc(S(=O)(=O)N2N=C(C)Oc3ccccc3C2=O)cc1 | 3.14 µM (active) | 
CCOC(=O)c1ccc(NC(=S)Nc2cccc(C)n2)cc1 |  | -17.8%
c1ccc2c(c1)nc(NCC1CCCO1)c1nnnn12 (configuration not stated) | 18.4 µM (active) | 
Cc1cccc(C(=O)Nc2nnc(C3=COCCO3)o2)c1 |  | -6.45%
CCOC(=O)c1cnc(-n2nc(C)cc2C)nc1NNc1cc(C)nc(-c2ccccc2)n1 |  | 2.69%

Compound | Potency | activity, negative = inhibitor
NN=C1c2ccccc2C(=O)C1C(=O)C(c1ccccc1)c1ccccc1 (configuration not stated) | 12.5 µM (active) | 
C/C(=N\Nc1nccnc1Cl)c1ccc(Cl)c(Cl)c1 |  | -1.06%
COc1ccccc1N1C(=O)c2cccc3c(C(=O)O)ccc(c23)C1=O |  | -7.57% [at 36.9 µM]
Cc1ccc(/C=N/NC(=O)C2COc3ccccc3O2)s1 (configuration not stated) | 4.98 µM (active) | 
COc1cc(NC(=O)c2ccco2)c(C(=O)OCC(=O)c2c[nH]c3ccccc23)cc1OC |  | -10.7% [at 36.9 µM]
Cn1cccc1/C=C1\SC(=Nc2cccc(O)c2)NC1=O | 17.7 µM (active) | 
Cc1ccc2oc(/N=C(\N)NC(=O)C(C)(C)C)nc2c1 |  | 0.425%
Cc1ccc2ccc3cc(C(=O)Nc4ccc(C)c(F)c4)nc3c2[nH]1 | 18.4 µM (active) | 
O=C(NCc1ccccc1Cl)c1cccc2c1C(=O)c1ccc(-c3ccc(OC(F)(F)F)cc3)cc1S2(=O)=O | 16.4 µM (active) | 
Cc1cc(C)c(S(=O)(=O)Oc2ccccc2[N+](=O)[O-])c(C)c1 | 6.27 µM (active) | 
O=[N+]([O-])c1ccc(N/N=C/c2sc(N3CCOCC3)nc2-c2ccccc2)c(S(=O)(=O)Nc2ccccc2Cl)c1 | 5.8 µM (active) | 
Cc1ccc(C(=O)CSc2nc(-c3ccccc3)ccc2C#N)cc1 | 16.4 µM (active) | 
Cc1noc(C)c1COc1cccc(C(=O)OCC(=O)N2CC(=O)Nc3ccccc32)c1 | 6.27 µM (active) | 
CN(C)c1ccc(/C=C/c2ccnc3ccccc23)cc1O | 18.4 µM (active) | 
Cc1ccc(/C=C2/NC(=O)N(Cc3ccccc3F)C2=O)s1 | 4.11 µM (active) | 
COc1ccccc1-c1cc(NC=O)c2ncc(-c3cccc(C(=O)N(C)C)c3)n2c1 | 14 µM (active) | 
COc1cc(C2Nc3ccc4ncccc4c3C3=C2C(=O)CCC3)cc(OC)c1O (configuration not stated) | 15.8 µM (active) | 
Cc1ccc(N=C2NC(=O)/C(=C/c3cccn3C)S2)cc1 | 15.8 µM (active) | 
CCc1sc(-c2cc3ccc(O)cc3oc2=O)nc1-c1ccc(C)cc1 |  | 37.3%
Cc1cccc(CSc2nc(-c3cccs3)ccc2C#N)c1 |  | -24.3%
CN1C(=O)C(O)(C2COC(C)(C)CC2=O)c2cc(Br)ccc21 (configuration not stated) |  | -13.4% [at 36.9 µM]

Compound | Potency | activity, negative = inhibitor
ClCc1nc2ccccc2n1Cc1ccccc1 | 18.4 µM (active) | 
N#C/C(=C\c1ccc(N2CCOCC2)o1)C(=O)NC1CCCCC1 | 14 µM (active) | 
O=[N+]([O-])c1ccccc1S(=O)(=O)Nc1ccc(-c2ccc(N3CCOCC3)nn2)cc1 |  | -18.2%
CCCN1CCc2c(sc(NC(=O)c3ccc(S(=O)(=O)N(C)c4ccccc4)cc3)c2C(=O)NC)C1 | 18.4 µM (active) | 
CC(=O)Nc1sc2c(c1-c1nc3ccccc3s1)CCN(C(C)C)C2 | 3.26 µM (active) | 
Cc1ccc2nc(/C(C#N)=C\c3ccc(OC(=O)c4cccs4)cc3)[nH]c2c1 | 8.86 µM (active) | 
CCCCOc1ccc(-c2nnn(CC(=O)NCc3ccco3)n2)cc1 | 6.27 µM (active) | 
O=C(Cn1ncc(Cl)c(Cl)c1=O)Nc1ccc2c(c1)OCO2 | 15.8 µM (active) | 
CCCN1C(=O)C(Cc2nc3ccccc3c(=O)n2CC)c2cc(Br)ccc21 (configuration not stated) |  | 2.23%
CCCOc1ccc(C(=O)Nc2cccc(NC(=O)c3ccc(Cl)cc3Cl)c2)cc1 | 20.6 µM (active) | 
O=S(=O)(Nc1nc2ccccc2nc1Nc1cccc(S(=O)(=O)N2CCCCC2)c1)c1ccccc1 | 18.4 µM (active) | 
Cc1cc(/C=C/c2ccnc3ccccc23)ccc1N | 16.4 µM (active) | 
CCOC(=O)Nc1ccc2nc(-c3cscn3)[nH]c2c1 | 5.59 µM (active) | 
Fc1ccc(CNc2nc3ccc(Cl)cc3n3nnnc23)cc1 | 6.51 µM (active) | 
COc1cc(C(=O)c2ccc3c(c2)OCO3)cc(OC)c1OC | 7.04 µM (active) | 
CCOc1ccc(S(=O)(=O)NCc2ccccn2)cc1NC(=O)c1ccccc1 | 3.14 µM (active) | 
Cc1ccc(C(=O)CSC2=C(C#N)C(c3ccco3)C3=C(CCCC3=O)N2)cc1 (configuration not stated) | 9.94 µM (active) | 
COCCCN(C(C)=O)c1nc(-c2ccc(OC)cc2)cs1 | 17.7 µM (active) | 
CCOc1ccc(-c2cc(C(=O)NCCc3ccc(OC)c(OC)c3)c3c(-c4ccc(F)cc4)[nH]nc3n2)cc1 | 16.4 µM (active) | 
C=CCN1C(=O)/C(=C2/Sc3ccc(OC)cc3N2CC)SC1=S | 13 µM (active) | 
